Sfp PPTase inh: Sfp phosphopantetheinyl transferase inhibition; Q9F4F7; Biochemical Sfp PPTase activity, qHTS; Potency, µM, usual class: inhibitors; actives 3.5% (n = 310,000);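 also: the enzyme is Sfp with the accession as filed and its product quenches rhodamine fluorescence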
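Buffer: 50 mM Hepes-Na pH 7.6, 10 mM MgCl2, 0.01% Nonidet P-40, 0.01% BSA. Enzyme 15 nM, pre-exposed to compound 15 min; substrates then added and fluorescence change tracked over 30 min.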
PLK1 PBD inh: PLK1 (human) polo-box domain binding inhibition; AID 720504; P53350; actives 2.8% (n = 360,000); Potency, µM, hits mostly inhibitors; Plk1 PBD binding of FITC phosphopeptide, fluorescence polarization; also: series mostly up to about 57 µM; nearly all actives have a fitted effect of over 65% in size
VP16 counter: Gal4-VP16 reporter inhibition counter-screen; Drosophila S2 Gal4-VP16 UAS-luciferase, luminescence, 20 h; Potency, µM (series often up to 53.6 µM), usual class: inhibitors; actives 3.5% (n = 310,000);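 also: Gal4-VP16 expression switched on by copper sulfate through the metallothionein promoter; nearly all actives have a fitted effect of over 50% in size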
ALDH1A1 block: blocks purified human ALDH1A1 activity; P00352; Purified ALDH1A1, NADH fluorescence, propionaldehyde substrate; Potency, µM (series often up to 75.3 µM), hits mostly inhibitors; actives 7.3% (n = 220,000); AID 1030; active = well fitted inhibition curve with a large enough effect, not every such curve was filed as active; inconclusive = small, poorly fitted or top-dose-only effect, or another doubt; inactive = no such curve, though single readings can be large or run the other way
RORgamma inh: ROR gamma (mouse) transcription inhibition; Drosophila S2 Gal4-RORgamma UAS-luciferase reporter, 20 h; Potency, µM (doses to about 53.6 µM), usual class: inhibitors; P51450; actives 5.4% (n = 310,000); also: nearly all actives have a fitted effect of over 60% in size
Target sequence (P51450 whole entry, looked up, the tested form may be a part): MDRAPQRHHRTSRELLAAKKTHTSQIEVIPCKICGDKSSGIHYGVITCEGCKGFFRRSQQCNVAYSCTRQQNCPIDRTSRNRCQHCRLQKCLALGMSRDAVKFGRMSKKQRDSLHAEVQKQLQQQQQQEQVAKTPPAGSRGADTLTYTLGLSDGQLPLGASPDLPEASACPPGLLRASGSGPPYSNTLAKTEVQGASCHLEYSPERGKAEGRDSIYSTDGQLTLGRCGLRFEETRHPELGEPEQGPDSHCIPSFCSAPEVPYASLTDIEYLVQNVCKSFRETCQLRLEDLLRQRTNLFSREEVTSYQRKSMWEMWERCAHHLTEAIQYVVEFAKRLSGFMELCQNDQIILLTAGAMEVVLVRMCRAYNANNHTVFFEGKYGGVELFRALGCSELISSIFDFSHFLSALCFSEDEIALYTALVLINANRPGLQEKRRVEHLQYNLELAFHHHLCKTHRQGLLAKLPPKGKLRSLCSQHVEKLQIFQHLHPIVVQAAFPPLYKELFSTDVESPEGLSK
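A Gal4/UAS one-hybrid system in insect cells: metallothionein-promoter Gal4–ROR gamma fusion plus Photinus luciferase reporter. Copper sulfate 700 uM final, 20 hr ambient incubation, luminescent detection after 10 min with reagent.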
Hits are given with their value; i = inactive; ? = inconclusive; nt = no result shown; [ ] = dose if it differs, or a comment. Most compounds without a hit are left out; they make up all but 12% or so of the library. Unless noted, calls follow the shape of the dose curve; as a rule, active = well fitted curve in the direction sought with a large enough effect; inconclusive = small, poorly fitted or top-dose-only effect, or another doubt; inactive = no such curve, though single readings can be large; an effect the other way counts as inactive or inconclusive.

SMILES	Sfp PPTase inh	PLK1 PBD inh	VP16 counter	ALDH1A1 block	RORgamma inh
Fc1cccc(NC(=S)NCc2ccccn2)c1	i	i	?	?	i[10 µM]
Cc1ccnc(NC(=O)CCC(=O)N(CC(=O)NCCc2ccccc2)Cc2ccco2)c1	i	i	i	7.9µM	i
O=C(NC1CCCCC1)C(c1ccc(C(F)(F)F)cc1)n1c(=O)c(-c2ccccc2)nc2ccccc21 (stereo not drawn)	nt	i	nt	nt	nt
Cn1c(OCc2cccnc2)nc2c1c(=O)n(Cc1ccccc1)c(=O)n2C	i	i	6.3µM	i	11µM
Cc1ccccc1-c1cnc(C(O)c2ccc(F)c(F)c2)[nH]1 (stereo not drawn)	nt	i	nt	nt	nt
O=C1[C@H]2[C@@H](c3ccccc3)N[C@]3(CCCN(Cc4ccc(Br)cc4)C3=O)[C@H]2C(=O)N1Cc1ccccc1	nt	i	nt	nt	nt
Cc1cccc2c1NC(=O)C2=Nc1ccc(Cl)cc1	i	i	i	nt	i[1.91 µM]
CCC(C)(C)c1ccc(OCCCC[n+]2ccccc2)c(C(C)(C)CC)c1	50µM	i	18µM	i	?
CCCCOc1ccc2c(c1)C(=O)c1cc(O)ccc1-2	i	i	?	40µM	8.9µM
CCC(=O)Nc1ccc(C(=O)CSc2nnc(-c3ccc(O)cc3)n2CC2CCCO2)cc1 (stereo not drawn)	79.4µM	i	i	25.1µM	i
CCc1cccc(C)c1NC(=O)c1cccc(N(C)C)c1	56µM	i	i	?	i
CC1(C(=O)NS(=O)(=O)Cc2cccc(Cl)c2)CCN1C(=O)C1CCCCC1 (stereo not drawn)	nt	i	nt	nt	nt
O=[N+]([O-])c1nn(-c2ccc3c(c2)OCCO3)n(O)c1=Nc1ccccc1	i	i	?	11µM	i[10 µM]
C=CCn1c(-c2cc(-c3ccc(C)cc3)nc3ccccc23)n[nH]c1=S	i	i	10µM	i	0.89µM
CC(=O)OC[C@H]1O[C@@H](Oc2cc(O)cc3oc(-c4ccc(O)cc4)cc(=O)c23)[C@H](O[C@@H]2O[C@@H](C)[C@H](O)[C@@H](O)[C@H]2O)[C@@H](O)[C@@H]1O	nt	i	nt	nt	nt
Cc1ncc([N+](=O)[O-])n1CC(=O)Nc1ccccc1Cl	nt	i	nt	nt	nt
CCOc1cccc2oc(-c3ccccc3Cl)cc(=O)c12	i	nt	?	i	i
O=C(NCSc1ccncn1)c1ccccc1	20µM	?	i	i	?
CC(C)(C)c1ccccc1OCCCCCn1ccnc1	56µM	?	?	?	18µM
CCNC(=O)C1CCCN(C(=O)c2cnc3ccccc3n2)CC1 (stereo not drawn)	nt	i	nt	nt	nt
CCC(=O)Nc1ccc2nc(C3CC3)n(Cc3ccc(C(C)(C)C)cc3)c(=O)c2c1	i	12µM	i	nt	i
Cc1nc(Nc2c(Cl)cccc2Cl)sc1C(=O)Nc1ccccc1	i	i	i	14µM	?
C=C[C@@]1(C)CC(=O)[C@]2(O)[C@@]3(C)[C@@H](O)CCC(C)(C)[C@@H]3[C@H](OC(C)=O)[C@H](O)[C@@]2(C)O1	nt	i	nt	nt	nt
Cc1ccc(NC(=S)N2CCC(c3nc4ccccc4s3)CC2)cc1C	i	i	11µM	i	4.5µM
CC(=O)Nc1ccc(S(=O)(=O)NNC(=O)COc2ccc(C)cc2)cc1	i	i	i	i	i
SMILES	Sfp PPTase inh	PLK1 PBD inh	VP16 counter	ALDH1A1 block	RORgamma inh
CCCCCCCCCc1nc2sc3c(c2c(=O)n1NC(=O)c1ccc([N+](=O)[O-])cc1)CC(C)(C)OC3	i	i	?	7.1µM	?
CC1(C)Cc2[nH]c(=S)c(C#N)cc2CO1	10µM	17µM	?	2.2µM	20µM
O=C(NCC(c1cccnc1)N1CCN(c2ccc(F)cc2)CC1)c1ccc(F)cc1 (stereo not drawn)	i	i	i	32µM	i
Fc1ccc(Nc2ncnc3ccc(-c4ccoc4)cc23)cc1	i	nt	i	?	?
COC(=O)C1=C(C)N(c2ccc(S(N)(=O)=O)cc2)C(=O)C1	i	i	i	i	i
O=C(NC(=S)N1CCN(Cc2ccccc2)CC1)c1cccnc1	i	i	2.51µM	i	0.891µM
CCCCC/C=C\C\C=C/C=C/C=C/[C@@H](O)[C@@H](O)CCCC(=O)O	i	nt	i	i	i
CC(C)(C)OC(=O)CNC(=O)c1nc[nH]c1C(=O)N1CCN(c2ccccc2)CC1	i	i	i	nt	13µM
OCC1(CCc2ccccc2)CCN(Cc2cnc(N3CCCC3)s2)CC1	50.1µM	i	i	?	i
CCCc1nc2ccccc2c(C(=O)OC(C)C(=O)NCc2ccc3c(c2)OCO3)c1CC (stereo not drawn)	i	i	i	4.5µM	i
Cc1oc(-c2nc3ccccc3n2C)cc1C(=O)c1ccccc1	22µM	24µM	?	?	11µM
Cc1c(C(=O)N2CCCC(C)(C(=O)NS(=O)(=O)C3CC3)C2)oc2ccccc12 (stereo not drawn)	nt	i	nt	nt	nt
COc1ccc(S(=O)(=O)N2CC=C(C(=O)NC3CCCC3)CC2)cc1	i	29.9µM	i	nt	i
CC1C(=O)NN=C1C(=O)N/N=C\C(Br)=C\c1ccccc1 (stereo not drawn)	50.1µM	i	1.58µM	i	1.26µM
CCOC(=O)N1CCN(C(C(=O)NC2CCCC2)C(C)C)CC1 (stereo not drawn)	nt	i	nt	nt	nt
Cc1ccc(CNC(=O)[C@H](C)[C@H]2C[C@]2(C)[C@H](NC(=O)OCc2ccccc2)c2ccccc2)c(F)c1F	i	nt	i	3.16µM	i
CC(=O)Nc1nc2ccccc2n1CCN1CCOCC1	i	i	i	i	?
O=C1CC(c2ccccc2)NC(=S)N1 (stereo not drawn)	nt	i	nt	nt	nt
CCC(=O)N(Cc1cc(=O)[nH]c2ccccc12)c1ccccc1C	i	i	i	i	i
COCCn1c(=O)c(-c2ccc(Cl)cc2)nc2cnc(Oc3ccccc3)nc21	i	nt	i	?	i
CN=C1C([N+](=O)[O-])=CC=C2C1=NC1(CCCCC1)N2O	8.9µM	i	i	i	i
O=Nc1c2cc(-c3ccccc3)[nH]nc-2c2ccccc12	i	i	i	i	i
O=C(c1ccc(N2C(=O)C3CC=C(Cl)CC3C2=O)cc1)N1CCCCC1 (stereo not drawn)	i	i	i	18µM	i
Cc1ccc(/C=C/C(=O)NC2=NCCS2)cc1	i	i	?	i	11µM
O=C(O)CNC(=O)CC1S/C(=N/N=C/c2ccccc2O)NC1=O (stereo not drawn)	i	24µM	i	i	i
SMILES	Sfp PPTase inh	PLK1 PBD inh	VP16 counter	ALDH1A1 block	RORgamma inh
CC(C)c1ccc(NC(=O)C2Cc3c(-c4ccccc4Oc4ccccc4)ccnc3O2)cc1 (stereo not drawn)	nt	i	nt	nt	nt
FC(F)(F)C(F)(F)C(F)(F)C(F)(F)C(F)(F)F	i	nt	i	nt	i
N=C1C(c2ccccc2)=C(O)CN1c1cccc(S(=O)(=O)N2CCOCC2)c1	i	16.8µM	i	nt	i
c1ccc(-c2nc(-c3ccco3)n3ccccc23)cc1	7.08µM	i	?	i	?
CC1(C(=O)Nc2ccc3c(c2)OCCO3)CSCC(=O)N1CC(F)(F)F (stereo not drawn)	nt	i	nt	nt	nt
Cc1[nH]nc(N=CC2=C(O)CC(C)(C)CC2=O)c1-c1ccccc1	i	i	i	28µM	i
Cc1nc(SCC(=O)NCCc2ccccc2)n[nH]1	i	3.8µM	i	i	i
Cc1ccc(CNCCCn2cnc3c(OCc4ccccc4)ncnc32)o1	nt	i	nt	nt	nt

Source: PubChem
